PubChem BioAssay (NCI)
Compounds without any hit were thinned out: in the full panel of roughly 83,000, 20% have a hit.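 Interpretation: 100, growth as untreated; towards 0, rising growth inhibition; 0, no net growth; 0 to -100, cell death. Compounds scoring below 10 were considered active.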 Calls of active or inactive are those of the source.

Legend:
Experiment in all cases: NCI-60 one-dose screen, 48 h (100 = growth as untreated, 0 = no growth, -100 = all killed)
[1] = tested on: NCI-H23 lung; conditions: 10 µM unless noted
[2] = tested on: NCI-H226 lung; conditions: 10 µM unless noted
[3] = tested on: NCI-H322M lung; conditions: 10 µM unless noted
[4] = tested on: NCI-H460 lung; conditions: 10 µM unless noted
[5] = tested on: HOP-92 NSCLC; conditions: 10 µM
[6] = tested on: NCI-H522 lung; conditions: 10 µM
[7] = tested on: A549/ATCC NSCLC; conditions: 10 µM unless noted
[8] = tested on: 786-0 renal; conditions: 10 µM unless noted
[9] = tested on: COLO 205 colon; conditions: 10 µM unless noted

Measured: growth

COc1cc(OC)c2c(=O)cc(-c3ccccc3)oc2c1
inactive: [1] 106% | [2] 101% | [3] 93.2% | [4] 104% | [5] 54.9% | [6] 82.8% | [7] 96.7% | [8] 49% | [9] 117%

COc1ccc(-c2nc(Nc3nc4ccccc4[nH]3)nc(N)c2C#N)cc1
inactive: [1] 100% | [2] 85.4% | [3] 111% | [4] 109% | [5] 88.6% | [6] 92.5% | [7] 106% | [8] 102% | [9] 81.4%

CCOc1ccccc1/C=N\N=C(N/N=C/c1ccccc1OCC)N/N=C/c1ccccc1OCC
active: [4] 1.36% | [5] -21.1% | [6] 1.5% | [7] 9.6% | [9] -38.9%
inactive: [1] 18.8% | [2] 20.3% | [3] 11.3% | [8] 22.9%

C#CCCCCCCC[C@@H]1OC(=O)[C@H]([C@@H](C)CC)NC(=O)[C@H]([C@@H](C)CC)NC(=O)CC(=O)[C@@H]1C
inactive: [1] 99.8% | [2] 89% | [3] 99.6% | [4] 103% | [5] 78.1% | [6] 92.5% | [7] 105% | [8] 101% | [9] 112%

O=C(/C=C1\C(=O)N(Cc2ccccc2)c2ccccc21)c1ccc(OCCN2CCCCC2)cc1
active: [6] -44.5% | [8] -74.3% | [9] -34%
inactive: [1] 58.9% | [2] 84.6% | [3] 92.6% | [4] 87.7% | [5] 10.7% | [7] 83%

COC(=O)c1ccc2[nH]c(O)c(C(=Nc3ccc(N(C)C(=O)CN4CCN(C)CC4)cc3)c3cccc(OC)c3)c2c1
inactive: [2] 32.4% | [3] 21.8% | [5] 48.3% | [6] 12.1% | [8] 10.4%
active: [1] 7.62% | [4] 7.31% | [7] 9.85% | [9] -55.8%

CCOc1ccc(/C=N/NC(=O)c2cccc3ccccc23)cc1OCC
inactive: [1] 92.3% | [2] 96.7% | [3] 119% | [4] 101% | [5] 68.5% | [6] 87.4% | [7] 96.6% | [8] 102% | [9] 110%
